# An excerpt weighted towards active compounds, which were near 2.6% of everything screened.
# PAD4 FP inh – blocks human protein arginine deiminase 4; recombinant PAD4, RCA probe fluorescence polarization; AID 485272; Q9UM07; inhibition, % at 6.36 µM; hit rate 0.41% among 330,000;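 active = percent inhibition above a cutoff equal to the mean of all tested compounds plus 3 SD, cut at about 15% in these data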
# Fam108B counter – counter-screen for RBBP9 inhibitors: inhibitors of mouse Fam108B; recombinant Fam108B, FP-Rh probe fluorescence polarization; hit rate 0.33% among 300,000; inhibition, % at 9.51 µM;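 active = inhibition above the screen mean inhibition plus 3 SD, computed separately per campaign, cut at about 18% in these data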;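 note: inhibitors lower polarization as less probe binds the enzyme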
# PRMT1 inh – blocks human protein arginine methyltransferase 1; Q99873; recombinant PRMT1, activity-based probe fluorescence polarization; inhibition, % at 2.79 µM; hit rate 1.3% among 370,000; AID 652257;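 active = inhibition above about 21% made by adding two undisclosed values, limit read from the data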
# Target sequence (Q99873 whole entry, looked up): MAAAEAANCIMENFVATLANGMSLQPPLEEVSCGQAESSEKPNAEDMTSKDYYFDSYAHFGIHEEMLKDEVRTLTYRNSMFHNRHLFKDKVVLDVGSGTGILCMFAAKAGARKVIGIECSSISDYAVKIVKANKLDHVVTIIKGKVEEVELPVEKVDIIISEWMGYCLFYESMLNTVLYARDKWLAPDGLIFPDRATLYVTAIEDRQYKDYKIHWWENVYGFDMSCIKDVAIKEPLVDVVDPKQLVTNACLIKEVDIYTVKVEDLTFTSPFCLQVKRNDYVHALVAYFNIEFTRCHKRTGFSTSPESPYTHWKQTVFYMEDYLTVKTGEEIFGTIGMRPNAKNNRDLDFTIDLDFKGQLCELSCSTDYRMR
# SIAE inh – human SIAE inhibition, primary screen | SIAE FP-Rh probe binding, fluorescence polarization | inhibition, % at 9.66 µM | hit rate 0.69% among 370,000;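 active = inhibition above a cutoff: mean of compounds within the control limits plus 3 SD of those, cut at about 17% in these data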
# TCR CD3 inh – human TCR-CD3 binding inhibition; TAMRA-labeled TCR probe fluorescence, biochemical; inhibition, % at 9.4 µM; AID 651800; hit rate 0.37% among 360,000;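 note: recombinant mutant TCR 2C K166C tagged with TAMRA read by polarization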
# PME-1 inh – PME-1 (human) inhibition; Q9Y570; inhibition, % at 5.9 µM; AID 2130; hit rate 0.53% among 320,000; recombinant PME-1, FP-Rh probe fluorescence polarization;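 active = inhibition above the campaign mean of all compounds plus 3 SD, cut at about 26% in these data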;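 note: competitive labeling of PME-1 active site by serine hydrolase directed probe; inhibitors block probe labeling so polarization falls and inhibition rises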
# BSA TAMRA ctr – counter-screen for TCR-CD3 interaction inhibitors: BSA probe; shares compounds with TCR CD3 inh; AID 652035; hit rate 10% among 1,200; inhibition, % at 9.4 µM; TAMRA-labeled BSA probe fluorescence counterscreen; in the data active = inhibition above about 23%
# TCR-CD3 conf – confirmation of human TCR-CD3 interaction inhibitors; shares compounds with TCR CD3 inh; TAMRA-labeled TCR probe fluorescence binding assay; inhibition, % at 9.4 µM; hit rate 48% among 1,200; AID 652036
# Numbers stand for hits; – = inactive; · = not tested or not shown. Cut-off read from the data, not from the text of the source, unless noted: active = inhibition above about 19%; inactive = the rest.
SMILES,PAD4 FP inh,Fam108B counter,PRMT1 inh,SIAE inh,TCR CD3 inh,PME-1 inh,BSA TAMRA ctr,TCR-CD3 conf
COc1ccc(Br)cc1CNc1ccc2[nH]c(=O)[nH]c2c1,–,–,–,–,–,–,·,·
COc1cc(OC)cc(C(=O)NNC(=S)NC(=O)c2cccnc2)c1,–,–,–,–,23.5,–,–,19.7
O=C(N/N=C/c1cc([N+](=O)[O-])ccc1O)c1cccc2cc[nH]c12,–,–,–,–,20,–,–,–
CCC(=O)NC(=S)NNC(=O)c1ccc(OC)cc1,–,–,–,–,20.1,–,–,–
COc1cc(NC(=O)CCCn2c(=O)oc3ccccc32)cc(OC)c1,–,·,–,–,–,·,·,·
Cc1cccc(-n2c(C)n[nH]c2=S)c1,–,–,–,–,–,–,·,·
CCOC(=O)C1CCN(Cc2cnc(NC(=O)OC)s2)CC1,–,–,–,–,–,–,·,·
O=C(COC(=O)c1ccc(Br)o1)Nc1ncc([N+](=O)[O-])s1,–,·,–,–,–,–,·,·
O=C(/C=C/c1ccc(F)cc1)c1cc(Br)ccc1O,–,–,–,–,–,–,·,·
NS(=O)(=O)c1ccc(NC(=O)c2cccc(N3C(=O)c4ccccc4C3=O)c2)cc1,–,–,–,–,25.3,–,–,30.4
COc1ccc(-c2cn3cc(C(=O)NN)ccc3n2)cc1,–,–,–,–,21,–,–,–
c1cc2c3c(cccc3c1)C(N1CCCCCC1)=N2,–,–,–,–,–,–,·,·
O=C(CSc1nc2ccccc2s1)N/N=C/c1cc([N+](=O)[O-])ccc1O,–,–,–,–,34,–,–,31
COc1ccc(C2OC34CCCCC3C(C#N)(C#N)C2(C#N)C(=N)O4)cc1 (stereo not given),–,–,–,–,27,–,65,44
COc1cc2c(cc1NC(=O)CSc1nnc(-c3ccccn3)n1-c1ccccc1)oc1ccccc12,·,·,–,–,·,·,·,·
CC(=O)Oc1cc(C(=O)OCC(=O)N2CCc3ccccc3C2)cc(OC(C)=O)c1OC(C)=O,–,·,–,–,45.1,·,–,–
COc1cc(/C=N/NC(=O)c2sc(N)c(C#N)c2C)ccc1O,–,–,–,–,–,–,·,·
COCCNC(=O)CSCc1nc(-c2ccc(SC)cc2)oc1C,–,–,–,–,33,–,–,–
C=CCn1c(O)c(N=NC(=O)CNC(=O)/C=C/c2ccco2)c2ccccc21,–,–,–,–,23,–,–,20
O=C(NNC(=O)c1cc(Cl)ccc1O)c1ccc(NS(=O)(=O)c2cccs2)cc1,–,–,–,–,24.4,–,–,–
COc1ccc(CN2C(=O)[C@@](O)(c3cccn3C)c3cc(F)ccc32)cc1,·,·,–,–,·,·,·,·
CCc1ccc(N2CC(C(=O)N/N=C/c3cc([N+](=O)[O-])ccc3O)CC2=O)cc1 (stereo not given),–,–,–,–,31,–,–,26
CN(CCCOC(=O)c1cccs1)C1CN(Cc2cn(Cc3ccccc3Cl)nn2)S(=O)(=O)C1 (stereo not given),·,·,–,–,·,·,·,·
CCOc1ccc(NS(=O)(=O)c2ccc(C(=O)NNC(=O)c3ccccc3O)cc2)cc1,–,–,–,–,23.4,–,–,23.3
CC(C)c1[nH]nc2c1C(c1ccc(F)cc1)NC2=O (stereo not given),·,·,–,–,–,·,·,·
SMILES,PAD4 FP inh,Fam108B counter,PRMT1 inh,SIAE inh,TCR CD3 inh,PME-1 inh,BSA TAMRA ctr,TCR-CD3 conf
Cc1cc(NS(=O)(=O)c2ccc(NC(=O)CSc3nnc(-c4ccccn4)n3Cc3ccco3)cc2)nc(C)n1,·,·,–,–,·,·,·,·
COc1cccc(OC)c1C(=O)NC(=S)Nc1cc(-c2nc3ccccc3[nH]2)ccc1Cl,–,–,–,–,60,–,–,–
C/C(=N\NC(=O)CCc1ccccc1)C1C(=O)c2ccccc2C1=O,–,–,–,–,19,–,–,–
CN(C)c1cccc(/C=C2\CC3(OC(=O)c4ccc(F)cc4)CCCN2C3)c1 (stereo not given),·,·,–,–,·,·,·,·
O=C(N/N=C/c1c(O)ccc2ccccc12)c1ccc[n+](CCO)c1,–,–,–,–,26,–,–,–
C[C@@H](NC(=O)[C@H]1O[C@@H](n2cnc3c(N)ncnc32)[C@H](O)[C@@H]1O)c1cccc2ccccc12,·,·,–,–,–,·,·,·
C/C(=N\NC(=S)NCC(C)(C)C)c1cc(F)cc(F)c1O,–,–,–,–,27,–,–,–
COc1ccc(C(=O)OCC(=O)Nc2ncc([N+](=O)[O-])s2)cc1OC,–,·,–,–,21,–,–,–

# Screens deposited in PubChem by The Scripps Research Institute Molecular Screening Center.
